USP30 block: human USP30 deubiquitinase inhibition; purified USP30, Ub-rhodamine cleavage fluorescence; inhibition, % at 25 µM; actives 5.3% (n = 47,000); AID 1645860
Target sequence (Q70CQ3 whole entry, looked up): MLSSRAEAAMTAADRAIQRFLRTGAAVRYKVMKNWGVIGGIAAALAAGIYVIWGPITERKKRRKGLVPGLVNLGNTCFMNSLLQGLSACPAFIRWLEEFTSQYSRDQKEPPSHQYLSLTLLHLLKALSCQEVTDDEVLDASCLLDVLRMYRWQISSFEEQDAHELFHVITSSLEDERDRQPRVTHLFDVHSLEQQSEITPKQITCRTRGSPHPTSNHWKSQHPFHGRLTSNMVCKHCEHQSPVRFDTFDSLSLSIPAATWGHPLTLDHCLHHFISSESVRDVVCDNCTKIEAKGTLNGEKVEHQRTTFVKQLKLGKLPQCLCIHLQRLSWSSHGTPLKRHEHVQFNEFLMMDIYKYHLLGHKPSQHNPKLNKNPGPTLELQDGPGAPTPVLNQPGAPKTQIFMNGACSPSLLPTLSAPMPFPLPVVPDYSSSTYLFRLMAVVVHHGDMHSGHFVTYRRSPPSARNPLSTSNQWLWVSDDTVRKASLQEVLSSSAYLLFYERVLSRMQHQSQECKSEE
USP28 block: blocks human USP28 ubiquitin-rhodamine cleavage | purified USP28, Ub-rhodamine cleavage fluorescence, 30 min | inhibition, % at 25 µM | actives 3% (n = 47,000)
USP17 block: blocks human USP17 ubiquitin-rhodamine cleavage; A8MUK1; purified USP17, Ub-rhodamine cleavage fluorescence, 3 h; inhibition, % at 50 µM; actives 6.5% (n = 47,000)
USP8 block: inhibitors of human USP8 deubiquitinase. actives 4.2% (n = 47,000). inhibition, % at 20 µM. purified USP8, Ub-rhodamine cleavage fluorescence, 30 min
Numbers without * were called inactive; · = no result shown. This is a sample that favours compounds with a hit; in the whole collection about 14% have one here. No stated cut-off is given here; in the data, active means inhibition above about 30%; inactive means the rest.

SMILES	USP30 block	USP28 block	USP17 block	USP8 block
O=C(C1CCCN(c2ccc(-c3ccccc3)nn2)C1)N1CCC2(CC1)OCCO2 (stereo not given)	3.9	-7.9	-7.4	0.0
COCCCNC(=O)c1ccc(Cn2c(=O)c3ccccc3n(CC(=O)Nc3ccc4c(c3)OCCO4)c2=O)cc1	-3.7	-4.4	-0.7	31.6*
Cc1ccc(C(C(=O)NC2CCCCC2)N(C(=O)CCCC(=O)Nc2ccccn2)c2ccc3c(c2)OCCO3)cc1 (stereo not given)	37.9*	21.9	47.8*	8.0
COc1ccccc1NS(=O)(=O)c1cc(NC(=O)c2cccc(-c3ccc(O)cc3)c2)ccc1C	30.0*	7.1	35.3*	0.0
O=C(COc1cccc(F)c1)NC(Cc1ccccc1)c1nc2ccccc2[nH]1 (stereo not given)	10.8	-1.7	45.6*	73.0*
O=C(c1ccc(F)cc1Cl)N1CCN(c2nc(-c3ccccc3)no2)CC1	-2.3	-11.3	-1.7	2.0
CCc1ccc(NS(=O)(=O)c2cc(-c3[nH]ncc3C(=O)N3CCCCC3)oc2C)cc1	41.5*	1.1	22.2	9.8
O=C(Cc1ccccc1)NCc1nc(-c2cccc(-c3ccn[nH]3)c2)no1	7.4	7.7	-0.3	0.8
Cc1ccc(NC(=O)Nc2nnc(CC(=O)N3CCOCC3)s2)cc1C	-65.5	-3.3	5.4	15.1
COc1ccc(CNC(=O)CN2C(=O)C3CCCC3=Nc3ccccc32)cc1 (stereo not given)	33.0*	13.8	22.5	83.3*
Cc1ccc(F)cc1NC(=O)CCCc1c[nH]c2ccccc12	-3.6	7.6	-0.7	5.0
Cc1cccc(C(=O)N2CCN(c3nc(-c4ccc(Cl)cc4)no3)CC2)c1	40.1*	17.6	13.4	8.8
COc1ccc(S(=O)(=O)c2cnc3cc(OC)c(OC)cc3c2NCc2ccccc2)cc1	-0.8	-5.9	-0.2	-13.6
Cc1ccc(CNC(=O)c2c(O)c3cccc4c3n(c2=O)CC4)cc1	-14.4	-16.7	-10.9	59.4*
CCOc1cc(N2CCOCC2)c(OCC)cc1NC(=O)c1cc(-c2ccncc2)nc2ccccc12	-9.4	8.7	65.8*	70.4*
O=c1ccc(-c2noc(-c3ccc4c(c3)OCO4)n2)c[nH]1	-16.9	-13.3	-6.8	-9.9
COc1ccc2nc(NC(=O)CCCOc3ccc(C(C)=O)cc3)sc2c1	-36.6	2.1	-4.7	-55.1
C=C1CCC[C@]2(C)C[C@H]3OC(=O)C(CN(C)CC(O)c4ccc(O)cc4)[C@H]3CC12 (stereo not given in full)	10.6	-6.5	-7.0	-2.3
COc1ccccc1N1CCN(C(=O)CCn2c(=O)[nH]c3ccccc3c2=O)CC1	-11.4	-5.6	-3.4	0.0
Cc1ccc(N2CCCn3c2nc2c3c(=O)n(CCN3CCOCC3)c(=O)n2C)cc1	33.6*	16.6	15.5	21.4
COc1ccc(CCN2CC(C(=O)Nc3ccc4c(c3)OCO4)CC2=O)cc1OC (stereo not given)	6.6	8.1	7.3	16.6
CC(=O)Nc1cccc(C(=O)Nc2ccc(N3CCCC3=O)cc2)c1	25.0	21.8	12.6	2.6
O=C(Nc1ccc(F)cc1)Nc1ccccc1OCc1cc(=O)n2ccccc2n1	46.4*	31.0*	41.2*	42.8*
CS(=O)(=O)N1CCN(c2ccc(NC(=O)COc3ccccc3)cc2)CC1	0.1	-8.8	-8.4	-14.2
Cn1c(-c2nnc(SCC(=O)NCCc3ccccc3)o2)cc2ccccc21	56.7*	18.6	42.6*	23.1
SMILES	USP30 block	USP28 block	USP17 block	USP8 block
COc1cc2c(=O)n(CCC(=O)NCC3CCCO3)c(=O)n(CC(=O)c3ccccc3)c2cc1OC (stereo not given)	23.3	9.2	5.8	-0.2
CCNc1cc(N2CCCC(CCC(=O)N3CCCC(CN4CCCC4)C3)C2)ncn1 (stereo not given)	-101.0	-31.2	-54.3	-188.4
CCOc1ccccc1NC(=O)Nc1ccccc1OCc1cc(=O)n2cccc(C)c2n1	23.0	17.5	22.6	-11.1
CN(C)CCCNC(=O)c1cc2cn(C3CCCC3)cc2s1	-37.0	-3.6	6.2	62.5*
COc1ccc(-c2nc(-c3ccc(=O)[nH]c3)no2)cc1F	-207.8	-63.7	-21.3	-27.4
Cn1c(=O)c2c(C(=O)Nc3cccc(F)c3)cc(=O)n(C)c2n(C)c1=O	-39.6	-7.3	-6.0	-21.6
CCC1=C(c2ccc(C)cc2)S(=O)(=O)NC1=NCC(=O)NC(C)c1ccccc1 (stereo not given)	14.1	7.0	54.4*	0.0
O=C(Cn1cc(-c2nc(C3CC3)no2)ccc1=O)Nc1ccccc1	-18.8	-0.1	48.8*	3.5
CC1Cc2ccccc2N1S(=O)(=O)c1cccc(C(=O)OCC(=O)Nc2cc(F)ccc2F)c1 (stereo not given)	-15.5	8.2	-1.4	2.9
O=C(Nc1ccc2c(c1)OCO2)C1CCN(Cc2nc3ccccc3s2)CC1	-5.8	69.9*	5.5	14.2
Cc1nn(CC(=O)c2ccc3c(c2)NC(=O)CO3)c(C)c1[N+](=O)[O-]	-6.7	31.6*	14.7	-45.3
Oc1ccc2ccccc2c1CN1CCCC1	-1.7	5.3	16.7	37.5*
CCC1=C(c2ccc(C)cc2)S(=O)(=O)NC1=NCC(=O)NCCC1=CCCCC1	0.2	1.3	-4.8	17.6
O=C(Cn1c(NCc2ccccc2)nc2ccccc21)NCC(F)(F)F	52.3*	26.9	45.4*	18.2
Clc1ccc(CN=C(Nc2ccccc2)NC2CC2)c(Cl)c1	30.8*	24.7	5.4	11.0
O=C(NCc1ccccc1F)c1ccc(Cl)c(S(=O)(=O)N2CCCCC2)c1	22.3	38.4*	9.3	4.7
CS(=O)(=O)c1ccc(-c2nnc(NC(=O)c3ccco3)o2)cc1	10.4	8.6	6.1	-1.6
CNC(=O)[C@@]12CCC3(CCN(C(=O)c4ccc(Cl)cc4)CC3)[C@@H]1CN(C)C2	15.1	2.4	2.3	-9.9
CS(=O)(=O)N1CCCc2cc(C(=O)Nc3ccc4c(c3)OCO4)ccc21	11.7	85.1*	4.1	15.0
N#CCCc1c(-c2ccccc2)nc2[nH]c3ccccc3n2c1=O	11.4	6.5	15.9	38.9*
CCc1ccc(NC(=O)C(C)Nc2ccccc2NCCc2ccccc2)cc1 (stereo not given)	-209.0	-43.0	-4.2	64.1*
Cc1ccc(C(=O)OC(C)C(=O)Nc2sccc2C(N)=O)cc1C (stereo not given)	-92.6	-20.3	-31.1	-1.0
CC1(C)C(=O)CC[C@@]2(C)C1CC[C@]1(C)C2CC[C@@H]2[C@H]3[C@H]4OC[C@@]3(CCC4(C)C)CC[C@]21C (stereo not given in full)	30.5*	4.0	13.4	25.0
COc1ccccc1CNC(=O)c1ccc2c(c1)CCCN2S(C)(=O)=O	18.5	10.2	5.0	1.3
O=C(c1n[nH]c2c1CCN(Cc1ccccc1)C2)N1CCOCC1	-4.8	-0.8	·	-70.6
Cc1ccc(CN2CC[C@H]3C[C@H](C(=O)Nc4cccnc4)O[C@@H]3C2)s1	2.0	7.5	-23.6	-222.5
CCCn1c(-c2ccc(CC)cc2)cn2c(-c3ccccc3)c(-c3ccccc3)nc12	14.6	16.8	33.4*	86.5*
COc1ccc(-n2ccn3c(CCC(=O)Nc4ccc(F)cc4)nnc3c2=O)cc1	-21.5	-5.9	0.0	0.4
Cc1nc(NCc2ccccn2)c2cc(-c3ccccc3)sc2n1	2.3	-10.6	74.3*	30.3*
